# Assay results from the supplement of paper PMC8728848.
# Many of the other results were omitted from the sample, so the strongest signals are more common in it than they were.
# B1: GST Gap3 (Streptococcus parasanguinis) (protein)
# chain: MTKQLISEIYWNEIRKGENYLYGSQIKFQEDLVNFYNPQLASGKPIVTFKSRTNYQGDRHSPDLPILIQGNRYLLEYQIDAVPANSFFLQLDFFNRQAEQIESIVLRNSGESFIFPKDTFTYTLTLMSAGCQSVTYQKFMIYDINDEEKKNHIVENRYLRELLPKDLDLVKNLIEYI
# Experiments:
# Experiment in all cases: glycan array binding signal (z-score within array); higher = stronger binding
# Conditions in all cases: glycan notation: IUPAC condensed, linker removed
# [1] = biological target: Fuc(a1-2)Gal(b1-3)GlcNAc(b1-3)[Fuc(a1-3)[Gal(b1-4)]GlcNAc(b1-6)]Gal(b1-4)Glc
# In short: (§1)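 From the Consortium for Functional Glycomics database, 3228 arrays were curated, keeping only those whose protein sequence was available. Binding is given as a within-array Z-score averaged across arrays sharing a protein sequence and across linkers. Negative Z-scores can be read as non-binding.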
# [2] = biological target: Fuc(a1-2)Gal(b1-3)[Fuc(a1-4)]GlcNAc(b1-2)Man(a1-3)[Fuc(a1-2)Gal(b1-3)[Fuc(a1-4)]GlcNAc(b1-2)Man(a1-3)]Man(b1-4)GlcNAc(b1-4)GlcNAc
# In short: as §1
# [3] = biological target: Fuc(a1-2)Gal(b1-4)GlcNAc(b1-2)Man(a1-3)[Fuc(a1-2)Gal(b1-4)GlcNAc(b1-2)Man(a1-6)]Man(b1-4)GlcNAc(b1-4)GlcNAc
# In short: as §1
# [4] = biological target: Fuc(a1-2)Gal(b1-4)GlcNAc(b1-2)Man(a1-3)[Fuc(a1-2)Gal(b1-4)GlcNAc(b1-2)Man(a1-6)]Man(b1-4)GlcNAc(b1-4)[Fuc(a1-6)]GlcNAc
# In short: as §1
# [5] = biological target: Fuc(a1-2)Gal(b1-4)GlcNAc(b1-3)[Fuc(a1-3)[Gal(b1-4)]GlcNAc(b1-6)]Gal(b1-4)Glc
# In short: as §1
# [6] = biological target: Fuc(a1-2)Gal(b1-4)GlcNAc(b1-6)GalNAc
# In short: as §1
# [7] = biological target: Fuc(a1-2)Gal6S(b1-3)GlcNAc6S
# In short: as §1
# [8] = biological target: Fuc(a1-2)Gal6S(b1-4)GlcNAc
# In short: as §1
# [9] = biological target: Fuc(a1-2)[Gal(a1-3)]Gal(b1-3)GlcNAc(b1-6)GalNAc
# In short: as §1
# [10] = biological target: Fuc(a1-2)[Gal(a1-3)]Gal(b1-4)GlcNAc(b1-2)Man(a1-3)[Fuc(a1-2)[Gal(a1-3)]Gal(b1-4)GlcNAc(b1-2)Man(a1-6)]Man(b1-4)GlcNAc(b1-4)GlcNAc
# In short: as §1
# [11] = biological target: Fuc(a1-2)[GalNAc(a1-3)]Gal(b1-4)GlcNAc(b1-3)[Fuc(a1-2)[GalNAc(a1-3)]Gal(b1-4)GlcNAc(b1-6)]GalNAc
# In short: as §1
# [12] = biological target: Fuc(a1-3)[Gal(b1-4)]GlcNAc(b1-3)GalNAc
# In short: as §1
# [13] = biological target: Gal(b1-3)GlcNAc(b1-3)Gal(b1-4)GlcNAc(b1-3)Gal(b1-4)GlcNAc(b1-2)[Gal(b1-3)GlcNAc(b1-3)Gal(b1-4)GlcNAc(b1-3)Gal(b1-4)GlcNAc(b1-6)]Man(a1-6)[Gal(b1-3)GlcNAc(b1-3)Gal(b1-4)GlcNAc(b1-3)Gal(b1-4)GlcNAc(b1-2)Man(a1-3)]Man(b1-4)GlcNAc(b1-4)[Fuc(a1-6)]GlcNAc
# In short: as §1
# [14] = biological target: Gal(b1-3)GlcNAc(b1-3)Gal(b1-4)GlcNAc(b1-6)[Gal(b1-3)GlcNAc(b1-3)]Gal(b1-4)Glc
# In short: as §1
# [15] = biological target: Gal(b1-3)GlcNAc(b1-6)GalNAc
# In short: as §1
# [16] = biological target: Gal(b1-3)[Fuc(a1-4)]GlcNAc(b1-2)Man(a1-3)[Gal(b1-3)[Fuc(a1-4)]GlcNAc(b1-2)Man(a1-6)]Man(b1-4)GlcNAc(b1-4)GlcNAc
# In short: as §1
# [17] = biological target: Gal(b1-4)GlcNAc(b1-2)[Gal(b1-4)GlcNAc(b1-6)]Man(a1-6)[GlcNAc(b1-4)][Gal(b1-4)GlcNAc(b1-2)[Gal(b1-4)GlcNAc(b1-4)]Man(a1-3)]Man(b1-4)GlcNAc(b1-4)[Fuc(a1-6)]GlcNAc
# In short: as §1
# [18] = biological target: Gal(b1-4)GlcNAc(b1-3)Gal(b1-4)GlcNAc(b1-3)Gal(b1-4)GlcNAc(b1-3)Gal(b1-4)GlcNAc(b1-2)[Gal(b1-4)GlcNAc(b1-3)Gal(b1-4)GlcNAc(b1-3)Gal(b1-4)GlcNAc(b1-3)Gal(b1-4)GlcNAc(b1-6)]Man(a1-6)[Gal(b1-4)GlcNAc(b1-3)Gal(b1-4)GlcNAc(b1-3)Gal(b1-4)GlcNAc(b1-3)Gal(b1-4)GlcNAc(b1-2)Man(a1-3)]Man(b1-4)GlcNAc(b1-4)[Fuc(a1-6)]GlcNAc
# In short: as §1
# [19] = biological target: Gal(b1-4)GlcNAc(b1-3)Gal(b1-4)[Fuc(a1-3)GlcNAc(b1-6)]Gal(b1-4)Glc
# In short: as §1
# [20] = biological target: Gal(b1-4)GlcNAc(b1-6)Gal(b1-4)GlcNAc(b1-6)GalNAc
# In short: as §1
# [21] = biological target: Gal3S(b1-4)[Fuc(a1-3)]Glc6S
# In short: as §1
# [22] = biological target: Gal3S(b1-4)[Fuc(a1-3)]GlcNAc
# In short: as §1
# GalNAc(b1-4)GlcNAc = biological target: GalNAc(b1-4)GlcNAc
# In short: as §1
# GalNAc4S6S(b1-4)GlcNAc = biological target: GalNAc4S6S(b1-4)GlcNAc
# In short: as §1
# Glc(a1-4)Glc = biological target: Glc(a1-4)Glc
# In short: as §1
# Glc(a1-6)Glc(a1-6)Glc = biological target: Glc(a1-6)Glc(a1-6)Glc
# In short: as §1
# Glc(b1-4)Glc = biological target: Glc(b1-4)Glc
# In short: as §1
# [23] = biological target: GlcNAc(a1-3)Gal(b1-4)GlcNAc
# In short: as §1
# [24] = biological target: GlcNAc(a1-4)Gal(b1-4)GlcNAc(b1-3)Gal(b1-4)[Fuc(a1-3)]GlcNAc(b1-3)Gal(b1-4)[Fuc(a1-3)]GlcNAc
# In short: as §1
# [25] = biological target: GlcNAc(a1-6)Gal(b1-4)GlcNAc
# In short: as §1
# [26] = biological target: GlcNAc(b1-3)Gal(b1-4)GlcNAc(b1-2)[GlcNAc(b1-3)Gal(b1-4)GlcNAc(b1-6)]Man(a1-6)[GlcNAc(b1-3)Gal(b1-4)GlcNAc(b1-2)Man(a1-3)]Man(b1-4)GlcNAc(b1-4)GlcNAc
# In short: as §1
# [27] = biological target: GlcNAc(b1-3)Gal(b1-4)GlcNAc(b1-3)Gal(b1-4)GlcNAc(b1-2)Man(a1-3)[GlcNAc(b1-3)Gal(b1-4)GlcNAc(b1-3)Gal(b1-4)GlcNAc(b1-2)Man(a1-6)]Man(b1-4)GlcNAc(b1-4)[Fuc(a1-6)]GlcNAc
# In short: as §1
# [28] = biological target: GlcNAc(b1-3)Gal(b1-4)GlcNAc(b1-3)[GlcNAc(b1-3)Gal(b1-4)GlcNAc(b1-3)]GalNAc
# In short: as §1
# [29] = biological target: GlcNAc6S(b1-3)Gal(b1-4)GlcNAc
# In short: as §1
# Man(a1-2)Man(a1-3)Man = biological target: Man(a1-2)Man(a1-3)Man
# In short: as §1
# [30] = biological target: Man(a1-2)Man(a1-6)[Man(a1-3)]Man(a1-6)[Man(a1-2)Man(a1-2)Man(a1-3)]Man
# In short: as §1
# [31] = biological target: Man(a1-3)[Man(a1-6)]Man(a1-6)[Man(a1-3)]Man
# In short: as §1
# MurNAc(b1-4)GlcNAc = biological target: MurNAc(b1-4)GlcNAc
# In short: as §1
# [32] = biological target: Neu5Ac(a2-3)Gal(b1-3)GalNAc(b1-3)Gal(b1-4)GlcNAc
# In short: as §1
# [33] = biological target: Neu5Ac(a2-3)Gal(b1-3)GlcNAc(b1-2)Man(a1-3)[Neu5Ac(a2-3)Gal(b1-3)GlcNAc(b1-2)Man(a1-6)]Man(b1-4)GlcNAc(b1-4)GlcNAc
# In short: as §1
# [34] = biological target: Neu5Ac(a2-3)Gal(b1-3)[GlcNAc(b1-6)]GalNAc
# In short: as §1
# [35] = biological target: Neu5Ac(a2-3)Gal(b1-4)GlcNAc(b1-2)Man(a1-3)[GlcNAc(b1-4)][Neu5Ac(a2-3)Gal(b1-4)GlcNAc(b1-2)Man(a1-6)]Man(b1-4)GlcNAc(b1-4)GlcNAc
# In short: as §1
# [36] = biological target: Neu5Ac(a2-3)Gal(b1-4)GlcNAc(b1-2)Man(a1-3)[Neu5Ac(a2-3)Gal(b1-4)GlcNAc(b1-2)Man(a1-6)]Man(b1-4)GlcNAc(b1-4)[Fuc(a1-6)]GlcNAc
# In short: as §1
# [37] = biological target: Neu5Ac(a2-3)Gal(b1-4)GlcNAc(b1-3)[Neu5Ac(a2-3)Gal(b1-4)GlcNAc(b1-6)]GalNAc
# In short: as §1
# [38] = biological target: Neu5Ac(a2-3)Gal(b1-4)GlcNAc(b1-6)[Gal(b1-3)]GalNAc
# In short: as §1
# [39] = biological target: Neu5Ac(a2-3)Gal(b1-4)[Fuc(a1-3)]GlcNAc(b1-3)Gal
# In short: as §1
# [40] = biological target: Neu5Ac(a2-3)Gal(b1-4)[Fuc(a1-3)]GlcNAc(b1-6)[Neu5Ac(a2-3)Gal(b1-3)]GalNAc
# In short: as §1
# [41] = biological target: Neu5Ac(a2-3)Gal6S(b1-4)[Fuc(a1-3)]GlcNAc
# In short: as §1
# Neu5Ac(a2-3)GalNAc = biological target: Neu5Ac(a2-3)GalNAc
# In short: as §1
# [42] = biological target: Neu5Ac(a2-6)Gal(b1-4)GlcNAc(b1-2)Man(a1-6)[GlcNAc(b1-2)Man(a1-3)]Man(b1-4)GlcNAc(b1-4)GlcNAc
# In short: as §1
# [43] = biological target: Neu5Ac(a2-6)GlcNAc(b1-4)GlcNAc
# In short: as §1
# [44] = biological target: Neu5Ac(a2-8)Neu5Ac(a2-8)Neu5Ac
# In short: as §1
# [45] = biological target: Neu5Gc(a2-3)Gal(b1-4)GlcNAc
# In short: as §1
binder,measurement,setting,value
B1,glycan array binding signal (z-score),[1],-0.027
same,glycan array binding signal (z-score),[2],2.3
same,glycan array binding signal (z-score),[3],3.16
same,glycan array binding signal (z-score),[4],-0.105
same,glycan array binding signal (z-score),[5],-0.573
same,glycan array binding signal (z-score),[6],-0.108
same,glycan array binding signal (z-score),[7],2.06
same,glycan array binding signal (z-score),[8],-0.073
same,glycan array binding signal (z-score),[9],-0.112
same,glycan array binding signal (z-score),[10],0.383
same,glycan array binding signal (z-score),[11],-0.377
same,glycan array binding signal (z-score),[12],0.287
same,glycan array binding signal (z-score),[13],4.03
same,glycan array binding signal (z-score),[14],0.052
same,glycan array binding signal (z-score),[15],0.002
same,glycan array binding signal (z-score),[16],3.61
same,glycan array binding signal (z-score),[17],0.228
same,glycan array binding signal (z-score),[18],2.32
same,glycan array binding signal (z-score),[19],-0.093
same,glycan array binding signal (z-score),[20],-0.125
same,glycan array binding signal (z-score),[21],1.61
same,glycan array binding signal (z-score),[22],-0.723
same,glycan array binding signal (z-score),GalNAc(b1-4)GlcNAc,0.123
same,glycan array binding signal (z-score),GalNAc4S6S(b1-4)GlcNAc,-0.267
same,glycan array binding signal (z-score),Glc(a1-4)Glc,3.14
same,glycan array binding signal (z-score),Glc(a1-6)Glc(a1-6)Glc,0.005
same,glycan array binding signal (z-score),Glc(b1-4)Glc,-0.381
same,glycan array binding signal (z-score),[23],-0.406
same,glycan array binding signal (z-score),[24],2.24
same,glycan array binding signal (z-score),[25],0.544
same,glycan array binding signal (z-score),[26],3.45
same,glycan array binding signal (z-score),[27],0.269
same,glycan array binding signal (z-score),[28],-0.518
same,glycan array binding signal (z-score),[29],-0.145
same,glycan array binding signal (z-score),Man(a1-2)Man(a1-3)Man,-0.273
same,glycan array binding signal (z-score),[30],-0.335
same,glycan array binding signal (z-score),[31],-0.516
same,glycan array binding signal (z-score),MurNAc(b1-4)GlcNAc,-0.582
same,glycan array binding signal (z-score),[32],-0.123
same,glycan array binding signal (z-score),[33],-0.211
same,glycan array binding signal (z-score),[34],-0.638
same,glycan array binding signal (z-score),[35],-0.195
same,glycan array binding signal (z-score),[36],2.2
same,glycan array binding signal (z-score),[37],-0.511
same,glycan array binding signal (z-score),[38],-0.323
same,glycan array binding signal (z-score),[39],-0.462
same,glycan array binding signal (z-score),[40],3.62
same,glycan array binding signal (z-score),[41],0.06
same,glycan array binding signal (z-score),Neu5Ac(a2-3)GalNAc,-0.101
same,glycan array binding signal (z-score),[42],-0.269
same,glycan array binding signal (z-score),[43],-0.465
same,glycan array binding signal (z-score),[44],0.585
same,glycan array binding signal (z-score),[45],-0.209
